Measured values taken from PubChem BioAssay AID449 (The Scripps Research Institute Molecular Screening Center, 2006).
Out of some 56,000 compounds screened, about 320 (0.57%) were called active.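 The calls were made as follows: active = activation above a cutoff set at the mean activation of all tested compounds plus 3 SD (cut at about 54% in these data); inactive = the rest, inconclusive results apart.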 The full list was thinned out, with actives kept by preference.

Target: Sphingosine 1-phosphate receptor 1 (Homo sapiens) (UniProt P21453)
Sequence (P21453 whole entry, looked up): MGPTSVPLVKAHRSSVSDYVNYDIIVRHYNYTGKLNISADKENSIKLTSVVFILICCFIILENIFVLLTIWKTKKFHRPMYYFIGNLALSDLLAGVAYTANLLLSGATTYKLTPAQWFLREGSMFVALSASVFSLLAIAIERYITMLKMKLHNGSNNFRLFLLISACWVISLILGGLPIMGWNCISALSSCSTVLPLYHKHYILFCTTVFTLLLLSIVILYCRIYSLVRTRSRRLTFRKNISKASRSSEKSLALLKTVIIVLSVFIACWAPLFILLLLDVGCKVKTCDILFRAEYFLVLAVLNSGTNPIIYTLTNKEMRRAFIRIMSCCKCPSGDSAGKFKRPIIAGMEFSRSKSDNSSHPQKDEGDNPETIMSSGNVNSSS
Assay: S1P1 agonists and agonism potentiators, primary screen, cell-based, primary and confirmation screens, CRE-bla reporter (AID 449);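 also: forskolin at 4 µM as EC80 and the EC20 agonist is SEW2871; 100% = SEW2871 at its EC100 plus forskolin at EC80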
Details: S1P1 CRE-bla cells, forskolin, beta-lactamase FRET, potentiator mode, at 9.5 µM, stronger effect = higher value, 100% = saturating reference agonist, 0% = basal, S1P1 agonist co-added at EC20, 2 nM
[1] = measured here: confirmation screen, triplicate average

**Q.** COc1ccc(-c2noc(-c3cccc(OC)c3OC)n2)cc1OC was tested. Which activation did it give?
**A.** Its activation is 84.3% (active).

**Q.** And the activation [1]?
**A.** The activation was 77.6%.

**Q.** For O=C(c1cccs1)N1CCN(Cc2ccc3c(c2)OCO3)CC1, which activation is on record?
**A.** Its activation is 1.7% (inactive).

**Q.** For O=C(CN1CCOc2ccccc21)N1CCC(Cc2ccccc2)CC1, which activation is on record?
**A.** The activation was 6% (inactive).

**Q.** With CN(CCCC(=O)Nc1nccs1)S(=O)(=O)c1ccc(Cl)cc1 as the compound, how does the activation read?
**A.** The activation was 20.6% (inactive).

**Q.** CC1CN(Cc2nc3c(c(=O)n(C)c(=O)n3C)n2Cc2cccc(Cl)c2)CC(C)O1 (stereo not given) was tested. Which activation did it give?
**A.** Its activation is -22.8% (inactive).

**Q.** With O=C(COc1ccc(Cl)cc1)Nc1ccccc1CO as the compound, how does the activation read?
**A.** Its activation is 0% (inactive).

**Q.** For C=CCSc1nnc(Cn2c(=O)sc3ccccc32)n1C, which activation is on record?
**A.** Its activation is -13.4% (inactive).

**Q.** O=S(=O)(NCc1ccccn1)c1ccc(F)cc1 was tested. Which activation did it give?
**A.** Its activation is -21.3% (inactive).

**Q.** Cc1ccc(-c2nc(COC(=O)c3c(C)noc3C)cs2)cc1 was tested. Which activation did it give?
**A.** Its activation is 85.3% (active).

**Q.** What about the activation [1] of the same compound?
**A.** Its activation is 98.2%.

**Q.** For NC(=O)c1ccsc1NC(=O)c1ccco1, which activation is on record?
**A.** The activation was 1% (inactive).

**Q.** For CC[C@H]1CN2CCc3cc(OC)c(OC)cc3[C@@H]2C[C@@H]1C[C@H]1NCCc2cc(OC)c(OC)cc21, which activation is on record?
**A.** Its activation is 131% (active).

**Q.** What about the activation [1] of the same compound?
**A.** Its activation is 101%.

**Q.** For CCOC(=O)C1CCCN(C(=O)C2CCN(c3nnc(-n4cccc4)s3)CC2)C1 (stereo not given), which activation is on record?
**A.** Its activation is -27.3% (inactive).

**Q.** COc1cccc(N(CC(=O)Nc2cccc(F)c2)S(C)(=O)=O)c1 was tested. Which activation did it give?
**A.** The activation was 13.1% (inactive).

**Q.** With COC(=O)C(C)n1cnc2c(nnn2-c2cccc(Cl)c2)c1=O (stereo not given) as the compound, how does the activation read?
**A.** The activation was -14.1% (inactive).

**Q.** Which activation does the source give for CC1(C)CC(=O)C2=C(C1)NCN(CCCN1CCOCC1)C2 here?
**A.** Its activation is -12.5% (inactive).

**Q.** For Cc1ccc(CCn2c3c(c4ccccc42)CN(C)CC3)cn1, which activation is on record?
**A.** Its activation is 6.4% (inactive).

**Q.** With CC1Cc2ccccc2N1C(=O)CSc1nnc(-c2ccc(S(=O)(=O)N3CCCCC3)cc2)o1 (stereo not given) as the compound, how does the activation read?
**A.** Its activation is -18.5% (inactive).

**Q.** CCCOC(=O)c1cc2ccccc2oc1=O was tested. Which activation did it give?
**A.** Its activation is -2.5% (inactive).

**Q.** With Cc1ccc(-n2ncc3c(N4CCN(c5ccc(F)cc5)CC4)ncnc32)c(C)c1 as the compound, how does the activation read?
**A.** The activation was -9.5% (inactive).

**Q.** For CCCOc1ccc(-c2nc(N)n[nH]2)cc1, which activation is on record?
**A.** The activation was 5.2% (inactive).

**Q.** How did the activation turn out when N/C(=N\c1nc2ccccc2o1)NC(=O)C(Cc1ccccc1)N1C(=O)c2ccccc2C1=O (stereo not given) was run?
**A.** Its activation is -12% (inactive).

**Q.** How did the activation turn out when CC1(C)CC(=O)C(C=NCCC2=CCCCC2)=C(O)C1 was run?
**A.** The activation was -14.2% (inactive).

**Q.** Which activation does the source give for c1ccc2c(c1)OCC(CNc1ncnc3nc[nH]c13)O2 (stereo not given) here?
**A.** Its activation is 23.9% (inactive).

**Q.** How did the activation turn out when Cc1cc(OCCN2CCCC2)ccc1C(C)C was run?
**A.** Its activation is -14.6% (inactive).

**Q.** Cc1ccc(-c2nn(-c3ccccc3)cc2CN(Cc2ccccc2)C(=O)CCC(=O)O)o1 was tested. Which activation did it give?
**A.** Its activation is -15.4% (inactive).

**Q.** Cc1ccnc(SCCn2c(N(C)Cc3ccccc3)nc3c2c(=O)n(C)c(=O)n3C)n1 was tested. Which activation did it give?
**A.** Its activation is -31.4% (inactive).

**Q.** How did the activation turn out when CC(=O)N1CCN(c2cccc(C)c2C)CC1 was run?
**A.** The activation was -9.6% (inactive).

**Q.** How did the activation turn out when Cc1ccc(Cn2c(NC(=O)c3ccco3)nc3ccccc32)cc1 was run?
**A.** The activation was -7.4% (inactive).

**Q.** How did the activation turn out when CCOC(=O)CSC1=C(C#N)C(c2ccco2)C(C(=O)OCc2ccccc2)=C(C)N1 (stereo not given) was run?
**A.** The activation was 11.9% (inactive).

**Q.** Cc1ccc(C(c2sc3nc(C)nn3c2O)N2CCN(c3ccccc3)CC2)cc1 (stereo not given) was tested. Which activation did it give?
**A.** The activation was -6.2% (inactive).

**Q.** Which activation does the source give for CC1CCCN(Cc2nc3c(c(=O)n(C)c(=O)n3C)n2Cc2cccc3ccccc23)C1 (stereo not given) here?
**A.** The activation was 10.7% (inactive).

**Q.** CCCN1CCN(C(=O)Cn2ncc3ccccc32)CC1 was tested. Which activation did it give?
**A.** The activation was -19.3% (inactive).

**Q.** How did the activation turn out when COc1nc(NCc2ccc(Cl)cc2)nc(OC)n1 was run?
**A.** The activation was -7.3% (inactive).

**Q.** Which activation does the source give for Cc1ccc2c(c1)c1ncn(CCC3=CCCCC3)c(=O)c1n2C here?
**A.** Its activation is -12.4% (inactive).

**Q.** O=P(O)(CN1CCCCC1)CN1CCCCC1 was tested. Which activation did it give?
**A.** The activation was -3% (inactive).

**Q.** How did the activation turn out when CCNC(=O)N1CCNC(=O)C1CC(=O)Nc1ccc(C(=O)OCC)cc1 (stereo not given) was run?
**A.** The activation was -11.5% (inactive).

**Q.** With CCOc1ccc(NC(=O)CSc2nc3c(c(=O)n2-c2ccccc2OC)SCC3)cc1 as the compound, how does the activation read?
**A.** Its activation is -5.9% (inactive).

**Q.** With CC(C)Cc1cc(C(=O)NCCc2ccccc2)no1 as the compound, how does the activation read?
**A.** Its activation is 20.9% (inactive).

**Q.** With COCCn1nnnc1C(c1ccccc1Cl)N1CCN(c2ccccc2OC)CC1 (stereo not given) as the compound, how does the activation read?
**A.** The activation was -15.5% (inactive).

**Q.** For Cn1cc(S(=O)(=O)N2CCC(Cc3ccccc3)CC2)c(=O)n(C)c1=O, which activation is on record?
**A.** The activation was -8.3% (inactive).

**Q.** Which activation does the source give for O=C1c2ccccc2C(O)N1Cc1ccccc1Cl (stereo not given) here?
**A.** Its activation is 15.2% (inactive).

**Q.** With CN(C)/C=C1/C(=O)Nc2ccccc21 as the compound, how does the activation read?
**A.** The activation was -14.3% (inactive).

**Q.** CN1CCN(c2ccc(NC(=O)COc3ccc(Cl)cc3Cl)cc2)CC1 was tested. Which activation did it give?
**A.** Its activation is -9.3% (inactive).

**Q.** With CCn1c(SCCC(C)C)nnc1-c1c[nH]c2ccccc12 as the compound, how does the activation read?
**A.** The activation was 33% (inactive).

**Q.** How did the activation turn out when N#CCCN1CCN(S(=O)(=O)c2ccc(S(=O)(=O)NC3CCCCC3)cc2)CC1 was run?
**A.** Its activation is -9% (inactive).

**Q.** For CCOC(=O)CSC1=C(C#N)C(c2sccc2C)CC(=O)N1 (stereo not given), which activation is on record?
**A.** The activation was -11.6% (inactive).

**Q.** Which activation does the source give for FC(F)(F)c1cc(-c2ccco2)nc(N2CCOCC2)n1 here?
**A.** The activation was -22.2% (inactive).

**Q.** For CCOC(=O)N1CCN(C(=O)C2CCN(c3ncnc4c3sc3cccc(F)c34)CC2)CC1, which activation is on record?
**A.** Its activation is 96.6% (active).

**Q.** And the activation [1]?
**A.** The activation was 78.6%.

**Q.** Which activation does the source give for Cc1cc(/C=N/n2cnnc2)c(C)n1-c1cccc(C(=O)O)c1 here?
**A.** Its activation is -16.1% (inactive).

**Q.** Which activation does the source give for Fc1ccc(Br)cc1/C=N/n1cnnc1 here?
**A.** Its activation is -20% (inactive).

**Q.** For Cc1ccccc1Cn1c(=O)[nH]c2ccccc21, which activation is on record?
**A.** Its activation is 1% (inactive).

**Q.** Which activation does the source give for Cc1nnc(SCC(N)=O)n1CC1CCCO1 (stereo not given) here?
**A.** Its activation is -8.7% (inactive).

**Q.** Which activation does the source give for CCN(Cc1cc2cc(C)ccc2[nH]c1=O)S(=O)(=O)c1ccccc1 here?
**A.** The activation was 26.9% (inactive).

**Q.** Cc1nc2ccc(S(=O)(=O)NC(C(=O)N3CCCCCC3)C(C)C)cc2s1 (stereo not given) was tested. Which activation did it give?
**A.** The activation was -9.8% (inactive).

**Q.** CCC(CC)c1nnc(NS(=O)(=O)Cc2ccccc2)s1 was tested. Which activation did it give?
**A.** The activation was -23.9% (inactive).

**Q.** COC(=O)c1sc(NC(=O)c2csc3c2CCCC3)nc1C was tested. Which activation did it give?
**A.** Its activation is 8.7% (inactive).

**Q.** COc1ccc(-c2c(C)nn3c(N4CCC(C(=O)N5CCCCC5)CC4)cc(C)nc23)cc1OC was tested. Which activation did it give?
**A.** Its activation is -7.7% (inactive).

**Q.** With COc1ccccc1N1CCN(Cc2nnnn2CCc2ccccc2)CC1 as the compound, how does the activation read?
**A.** The activation was -1.7% (inactive).

**Q.** For COC(=O)Cc1c(C)c2ccc(OCC(=O)NCc3ccc4c(c3)OCO4)cc2oc1=O, which activation is on record?
**A.** The activation was -1.6% (inactive).

**Q.** How did the activation turn out when CCc1ccccc1N(CC(=O)NCCSCc1ccco1)S(C)(=O)=O was run?
**A.** The activation was -204% (inactive).

**Q.** For COc1ccc(C2/C(=C(/O)c3ccc(OC(C)C)cc3)C(=O)C(=O)N2CCCN2CCOCC2)cc1 (stereo not given), which activation is on record?
**A.** Its activation is 10.9% (inactive).
